Experimental data from PubChem BioAssay AID493113 (Johns Hopkins Ion Channel Center, 2011).
Potency and affinity values are given separately.

target: Potassium voltage-gated channel subfamily KQT member 2 (Rattus norvegicus) (UniProt O88943); test: KCNQ2 channel activators, analog series, SAR follow-up, automated patch clamp, KCNQ2-CHO cells (AID 493113); details: automated patch clamp current potentiation; series mostly up to 30 µM; potentiation: at the top concentration
Sequence (O88943 whole entry, looked up): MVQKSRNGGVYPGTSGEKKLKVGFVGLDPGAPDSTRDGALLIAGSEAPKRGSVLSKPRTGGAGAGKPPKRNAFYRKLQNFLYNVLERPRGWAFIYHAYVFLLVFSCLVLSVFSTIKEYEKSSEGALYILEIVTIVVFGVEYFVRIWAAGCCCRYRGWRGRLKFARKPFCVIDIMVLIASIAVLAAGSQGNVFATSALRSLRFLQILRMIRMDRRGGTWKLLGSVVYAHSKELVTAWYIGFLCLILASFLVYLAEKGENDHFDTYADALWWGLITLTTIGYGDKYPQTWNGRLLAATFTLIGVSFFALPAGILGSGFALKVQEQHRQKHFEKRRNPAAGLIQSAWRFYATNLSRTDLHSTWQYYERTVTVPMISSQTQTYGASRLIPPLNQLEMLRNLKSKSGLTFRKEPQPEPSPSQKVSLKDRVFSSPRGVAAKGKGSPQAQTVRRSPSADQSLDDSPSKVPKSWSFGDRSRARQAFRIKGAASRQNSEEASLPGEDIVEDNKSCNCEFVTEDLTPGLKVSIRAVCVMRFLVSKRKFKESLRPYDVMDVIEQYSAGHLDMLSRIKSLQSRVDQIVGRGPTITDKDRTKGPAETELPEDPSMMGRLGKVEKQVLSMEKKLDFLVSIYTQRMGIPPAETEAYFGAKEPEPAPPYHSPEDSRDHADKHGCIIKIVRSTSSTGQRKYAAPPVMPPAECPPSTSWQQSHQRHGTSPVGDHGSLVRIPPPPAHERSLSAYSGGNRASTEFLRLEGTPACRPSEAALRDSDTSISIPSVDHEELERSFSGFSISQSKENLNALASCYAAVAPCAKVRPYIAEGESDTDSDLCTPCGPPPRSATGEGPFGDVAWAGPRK

potentiation, inactive:
CCC(=O)Nc1c(C)cc(C)cc1C 79.7, Cc1cc(C)c(NC(=O)c2ccc(Cl)c(Cl)c2)c(C)c1 50.9, Cc1cc(C)c(NC(=O)c2ccccc2)c(C)c1 6.47, Cc1cc(C)c(NC(=O)C(C)(C)C)c(C)c1 38.5, Cc1cc(C)c(NC(=O)C23CC4CC(CC(C4)C2)C3)c(C)c1 41.6, O=C(Nc1ccccn1)C1CC2CCC1C2 (configuration not stated) 32.3, Cc1cc(C)c(NC(=O)c2ccc3ccccc3c2)c(C)c1 6.32, Cc1ccc(C(=O)Nc2c(C)cc(C)cc2C)cc1 24.6, Cc1cc(C)c(NC(=O)c2ccc(C(F)(F)F)cc2)c(C)c1 32.3, Cc1cc(C)c(NC(=O)c2cc(C(F)(F)F)cc(C(F)(F)F)c2)c(C)c1 -15.3, Cc1cc(C)c(NC(=O)c2cccc(C(F)(F)F)c2)c(C)c1 -47.8, CC(=O)Nc1c(C)cc(C)cc1C 103, O=C(Nc1ccc(F)cc1)C1CC2CCC1C2 (configuration not stated) 61, O=C(Nc1ccccc1)C1CC2CCC1C2 (configuration not stated) 136, Cc1cc(C)cc(NC(=O)C2CC3CCC2C3)c1 (configuration not stated) 47.4, Cc1cc(C)c(NC(=O)C23CCC(C)(C(=O)O2)C3(C)C)c(C)c1 (configuration not stated) -19.5, O=C(Nc1ccc(C(F)(F)F)cc1)C1CC2CCC1C2 (configuration not stated) 18
